Screening results from PubChem BioAssay.
Rows were chosen to be rich in hits. Some 7.5% of all compounds tested hit in one or more screens of this group.
Rab9 prom act = activators of Rab9 promoter; Huh7 Rab9 promoter-luciferase reporter, luminescence, 24 h; 2.8% of 320,000 active; Potency, µM (titrated, usually from 9.22 µM), usual class: activators; further: nearly all actives have a fitted effect of over 60% in size
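Huh7 cells stably carrying a Rab9 promoter-luciferase reporter, 1500 cells per well in OP-MEM I with 10% FBS, treated with compound 24 hours at 37C. Luciferase activity read by luminescence after 10 minutes with Amplite reagent.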
SMN2 splice enh = increases expression of the SMN2 splice variant. HEK293 SMN2-luciferase splicing reporter, luminescence, 30-36 h. Potency, µM (top dose mostly 46.1 µM), actives largely listed as activators. 2.8% of 210,000 active. AID 1458; further: nearly all actives have a fitted effect of over 55% in size
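HEK293 cells carry an SMN2 […]–luciferase reporter in which exon 7 inclusion puts luciferase in frame. Cells were plated 10-12 h before compound addition, then incubated 30-36 h at 37C. ONE-Glo luminescence was read; sodium butyrate at 4.5 mM final served as control.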
FLuc counter = inhibits or activates purified firefly luciferase, miR-21 counter-screen; P08659; AID 588342; purified FLuc, Km substrates, luminescence inhibition; Potency, µM (series often up to 57.5 µM), usual class: inhibitors; 6.9% of 360,000 active; further: nearly all actives have a fitted effect of over 55% in size
Target sequence (P08659 whole entry, looked up): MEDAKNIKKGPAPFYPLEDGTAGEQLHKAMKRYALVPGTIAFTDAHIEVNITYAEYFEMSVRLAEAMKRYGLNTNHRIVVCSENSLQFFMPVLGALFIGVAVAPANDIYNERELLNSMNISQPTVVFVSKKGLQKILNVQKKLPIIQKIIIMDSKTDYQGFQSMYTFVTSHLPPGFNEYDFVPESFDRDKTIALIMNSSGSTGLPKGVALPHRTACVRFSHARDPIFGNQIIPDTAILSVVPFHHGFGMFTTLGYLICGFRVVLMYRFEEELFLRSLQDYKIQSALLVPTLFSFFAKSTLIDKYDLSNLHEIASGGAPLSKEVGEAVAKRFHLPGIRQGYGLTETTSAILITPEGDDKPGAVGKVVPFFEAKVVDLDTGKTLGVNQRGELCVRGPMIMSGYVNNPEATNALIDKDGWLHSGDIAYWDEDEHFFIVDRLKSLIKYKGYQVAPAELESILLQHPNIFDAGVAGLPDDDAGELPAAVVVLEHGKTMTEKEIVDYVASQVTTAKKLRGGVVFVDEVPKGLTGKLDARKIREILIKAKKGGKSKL
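Biochemical qHTS of compounds, final roughly 60 µM downward over six points, against 10 nM purified firefly luciferase using Km concentrations of substrates (10 uM D-luciferin, 10 uM ATP) in Tris acetate pH 7.5 buffer; luminescence output.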
NPC1 prom act = activators of NPC1 promoter. Huh7 NPC1 promoter luciferase reporter, 24 h. Potency, µM (series often up to 9.22 µM), usual class: activators. AID 485313. 2.4% of 320,000 active; further: nearly all actives have a fitted effect of over 60% in size
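Compounds in DMSO were transferred onto Huh7 NPC1-luciferase reporter cells pre-incubated 2 h; after 24 h at 37 °C, Amplite reagent was dispensed and luminescence recorded 10 min later.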
KinaseGlo FLuc = blocks Kinase-Glo luciferase, a counter-screen artifact | Q27757 | Kinase-Glo luciferase, ATP luminescence, 8 min | Potency, µM (titrated, usually from 38.3 µM), usual class: inhibitors | 0.28% of 200,000 active; further: nearly all actives have a fitted effect of over 60% in size
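Inhibition of Kinase-Glo luciferase light generation was assessed at 10 uM ATP in pH 7.2 imidazole buffer, with luminescence measured after eight minutes at ambient temperature.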
ELG1 genotox = inducers of genotoxicity in HEK293T ELG1-luciferase cells. HEK293T ELG1-luciferase reporter, luminescence, 16 h. Potency, µM (highest dose often 46 µM), actives largely listed as activators. 1.3% of 330,000 active. AID 504466; further: nearly all actives have a fitted effect of over 60% in size
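ELG1-luciferase HEK293T cells, 2,000/well; compound pinned in; 16 hr, 37 °C, 5% CO2; ONE-Glo, 30 min RT; luminescence on CCD imager.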
Numbers stand for hits; i = inactive; ? = inconclusive; nt = no result shown; ! = not active in a repeat; [ ] = dose if it differs, or a comment. The call rests on the fitted dose curve; in most records, active means well fitted curve in the direction sought with a large enough effect; inconclusive means small, poorly fitted or top-dose-only effect, or another doubt; inactive means no such curve, though single readings can be large; an effect the other way counts as inactive or inconclusive.

SMILES	Rab9 prom act	SMN2 splice enh	FLuc counter	NPC1 prom act	KinaseGlo FLuc	ELG1 genotox
CN(C(=O)C1CCN(S(=O)(=O)c2ccccc2)CC1)c1c(N)n(Cc2ccccc2)c(=O)[nH]c1=O	i	nt	i	i	nt	i
CCn1nnnc1SCC(=O)c1ccc(C)cc1	?	i	15µM	?	i	?
COc1ccccc1C(=O)O/N=C(\N)c1ccccc1Cl	?	22µM	?	i	i	?
COc1ccccc1C(=O)Oc1ccc(C(C)C)cc1	i	i	9.5µM	i	i	?
COc1ccc(CNC(=O)c2cc(-c3cccs3)nc3ccccc23)c(OC)c1	nt	i	i	nt	nt	nt
O=C(N=Nc1c(O)n(Cc2ccccc2)c2ccccc12)c1ccc(O)cc1	?	?	0.95µM	?	i	?
Cc1ccc(O)c(NC(=O)c2noc3c2CCCCC3)c1	?	4µM!	4.8µM	2.8µM	i	?
O=C(NC(=S)Nc1ccccn1)c1cccc([N+](=O)[O-])c1	1.58µM	nt	23.9µM	1.26µM	nt	?
CC(C)(C)c1ccc(N2C(=N)SCC2=O)cc1	i	nt	i	i	nt	i
O=C(CSc1nnc(-c2cccnc2)o1)Nc1ccccc1F	3.16µM	nt	i	3.16µM	nt	?
CC(=O)Nc1ccc(/C(C)=N/NC(=O)c2ccncc2)cc1	i	i	i	i	i	i
O=C(NCCS(=O)(=O)NCc1cccnc1)c1ccccc1	i	nt	i	i	nt	i
COc1ccc(-c2nn(CC(=O)NCc3ccccc3)c3c2cnc2ccc(F)cc23)cc1	nt	nt	i	nt	nt	nt
CCOC(=O)C1=C(CSc2nc(-c3ccccc3)ccc2C#N)OC(N)=C(C#N)C1c1ccc(OC)cc1 (stereo not drawn)	i	i	15µM	i	i	?
O=C(Nc1cccnc1)c1cc(-c2ccc3c(c2)OCO3)on1	i	i	0.48µM	i	?	?
O=C(Nc1cc2c3c(c1)CC(=O)N3CCC2)c1ccc(Cl)cc1	i	nt	15.1µM	i	nt	?
Cc1cc(C(=O)OCC(=O)c2ccc(Br)s2)no1	i	i	9.5µM	i	i	i
COc1ccccc1-n1cnc2cc(NC(C)=O)ccc21	i	i	i	i	i	i
Cc1cc(N)n2ncc(-c3cccc(Br)c3)c2n1	2.82µM	i	15.1µM	?	i	16.4µM
COc1cccc(C2C(C#N)=C(N)N(N(C)C)C3=C2C(=O)CC(C)(C)C3)c1OC (stereo not drawn)	i	nt	i	i	nt	i
CS(=O)(=O)c1nc(S(=O)(=O)c2ccc(Cl)cc2)c(NCCCN2CCOCC2)s1	i	nt	i	i	nt	i
O=C(NCc1ccccc1)c1cc2ccccc2oc1=O	i	nt	15µM	i	nt	?
CSc1ccccc1NC(=O)c1noc2c1CCC2	i	i	?	i	i	15µM
COc1cc(/C=C2/SC(=S)N(c3c(C)n(C)n(-c4ccccc4)c3=O)C2=O)ccc1O	i	i	?	i	i	i
Cc1ccc(-n2c(=O)c3c(c4cc(C)ccc4n3C)n(CC(=O)N3CCCC3)c2=O)cc1	nt	nt	i	nt	nt	nt
SMILES	Rab9 prom act	SMN2 splice enh	FLuc counter	NPC1 prom act	KinaseGlo FLuc	ELG1 genotox
Cc1ccc2c(=O)cc(C(=O)Nc3sc4c(c3C(=O)NCc3cccnc3)CCCC4)oc2c1C	nt	i	i	nt	nt	nt
Cn1c(=O)c(C(=O)COC(=O)c2cc(-c3ccco3)nc3ccccc23)c(N)n(CC2CC2)c1=O	i	i	?	i	i	i
CCn1c(SCC(=O)c2ccc3c(c2)OCCO3)nnc1-c1ccco1	i	i	8.5µM	i	i	i
Clc1ccc(/C=N/Nc2ccccn2)cc1	3.2µM	nt	6.7µM	?	i	?
COc1cc(OC)cc(C(=O)Nc2ccc3oc(-c4ccc(Cl)cc4)nc3c2)c1	nt	i	i	nt	nt	nt
Cc1cc(NC(=O)CSc2nc(-c3ccccc3)c(C#N)c(=O)[nH]2)no1	i	i	i	i	i	i
O=C(N/N=C/c1ccco1)c1ccc(NC(=O)c2ccccc2Cl)cc1	i	i	i	i	i	i
COc1cc(C2c3c(oc4ccccc4c3=O)C(=O)N2Cc2ccc(C)cc2)ccc1O (stereo not drawn)	nt	nt	i	nt	nt	nt
O=C(NCCc1c[nH]c2ccccc12)C1CCC(=O)N(CCc2cccc(F)c2)C1 (stereo not drawn)	i	nt	i	i	nt	i
O=C(/C=C/c1ccncc1)c1ccc2c(c1)OCCO2	i	nt	12µM	i	i	i
Brc1csc(/C=N/Nc2nc3ccccc3s2)c1	3.2µM	2.8µM	1.2µM	5µM	i	?
C/C(=N/OC(=O)CC(C)C)c1cc(-c2ccc(Cl)cc2)no1	2.82µM	17.8µM	?	?	i	?
Clc1ccc(/C=C/c2ncc[nH]2)c(Cl)c1	2.82µM	nt	2.39µM	2.82µM	nt	?
CC(C(=O)NCc1ccccc1Cl)N1C(=O)c2ccccc2C1=O (stereo not drawn)	i	nt	i	i	nt	i
CC1CC(C)(C)CC2(C1)NC(=O)N(CC(=O)Nc1cc([N+](=O)[O-])ccc1F)C2=O (stereo not drawn)	i	nt	i	i	nt	i
Cc1cc(C(=O)COc2ccccc2Cl)c(C)n1-c1ccc2c(c1)OCO2	i	?	21µM	i	i	?
C/C(=N\NC(=O)c1ccc(O)cc1O)c1cccnc1	?	nt	9.53µM	i	nt	i
Nc1nnc(SCc2cn3cc(Cl)ccc3n2)s1	4µM	?	?	?	i	?
CNC(=O)c1cc2cc(OC)ccc2oc1=O	i	i	i	i	i	i
Cn1c(=O)n(C)c2cc(C(N)=O)ccc21	i	22µM	i[2.3 µM]	i	i	i
COc1cc(SC)ccc1C(=O)Nc1ccc2c(c1)OCO2	1.6µM	11µM	1.3µM	0.89µM	i	2.6µM
C/C(=N\Nc1ccccn1)c1ccc(C(C)C)cc1	?	?	9.53µM	?	i	i
Cc1ccnc(NC(=O)CNC(=O)c2ccc3ccccc3c2)c1	i	nt	?	i	nt	21µM
COc1cc(C(=O)N2CCN(C(=O)COc3ccc4ccccc4c3)CC2)cc(OC)c1OC	i	i	11µM	i	i	i
O=c1oc2c(CN3CCOCC3)c(O)ccc2c2ccccc12	i	i	?	3.98µM	i	i
SMILES	Rab9 prom act	SMN2 splice enh	FLuc counter	NPC1 prom act	KinaseGlo FLuc	ELG1 genotox
Cc1nn(C)cc1/C=N/NC(=O)c1ccc2c(c1)OCO2	i	i	17µM	i	i	i
CCc1ccc(C(=O)c2cn(CC(=O)Nc3ccc(C)c(C)c3)c3ccccc3c2=O)cc1	nt	i	i	nt	nt	nt
CN(C)S(=O)(=O)c1ccc(C(=O)NCc2ccccc2)cc1	i	i	i	i	i	i
Cc1ccccc1/C=N\NC(=O)c1ccc(Cn2cccn2)o1	i	i	17µM	i	i	i
Nc1ccc(O)cc1C(=O)OCC(=O)c1ccc(C2CCCCC2)cc1	i	i	2.7µM	i	i	?
O=C(OCc1ccccc1)[C@@H]1COC(c2ccc(Br)cc2)=N1	nt	nt	nt	nt	i	nt
COc1cccc(C(=O)Nc2sc3c(c2C#N)CCN(C(C)=O)C3)c1	i	i	15µM	i	i	?
Cc1c(/C(O)=C2\C(=O)C(=O)N(CCN(C)C)C2c2cccs2)cnn1-c1ccccc1 (stereo not drawn)	4.47µM	i	?	2.51µM	i	i
CCN(CC)CCOC(=O)c1ccc(Nc2c3c(nc4ccccc24)CCC3)cc1	nt	i	i	nt	nt	nt
O=C(Nc1ccon1)c1ccc(Br)s1	i	nt	i	i	nt	i
COC(=O)c1ccnc(SCC(=O)c2ccccc2)c1	2.82µM	?	3.79µM	3.16µM	i	14.6µM
CCC(=O)Nc1cccc(C(=O)c2ccccc2)c1	i	i	i	i	i	i
